{"source": "PubChem BioAssay AID488969", "about": "(Vanderbilt High Throughput Screening Facility, 2010)", "note": "Over roughly 110,000 compounds, “z-score” has its median near -0.1; the highest 2% begin near 2. The sample holds the highest values, similar compounds and a random draw of the others, so the mix is not that of the screen. Active and inactive are the calls of the source.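 Rule for the calls: active = z-score in the third read window above 3 or below -3; inactive = the rest.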"}
{"biological_target": "Metabotropic glutamate receptor 8 (Rattus norvegicus) (UniProt P70579)", "sequence (P70579 whole entry, looked up)": "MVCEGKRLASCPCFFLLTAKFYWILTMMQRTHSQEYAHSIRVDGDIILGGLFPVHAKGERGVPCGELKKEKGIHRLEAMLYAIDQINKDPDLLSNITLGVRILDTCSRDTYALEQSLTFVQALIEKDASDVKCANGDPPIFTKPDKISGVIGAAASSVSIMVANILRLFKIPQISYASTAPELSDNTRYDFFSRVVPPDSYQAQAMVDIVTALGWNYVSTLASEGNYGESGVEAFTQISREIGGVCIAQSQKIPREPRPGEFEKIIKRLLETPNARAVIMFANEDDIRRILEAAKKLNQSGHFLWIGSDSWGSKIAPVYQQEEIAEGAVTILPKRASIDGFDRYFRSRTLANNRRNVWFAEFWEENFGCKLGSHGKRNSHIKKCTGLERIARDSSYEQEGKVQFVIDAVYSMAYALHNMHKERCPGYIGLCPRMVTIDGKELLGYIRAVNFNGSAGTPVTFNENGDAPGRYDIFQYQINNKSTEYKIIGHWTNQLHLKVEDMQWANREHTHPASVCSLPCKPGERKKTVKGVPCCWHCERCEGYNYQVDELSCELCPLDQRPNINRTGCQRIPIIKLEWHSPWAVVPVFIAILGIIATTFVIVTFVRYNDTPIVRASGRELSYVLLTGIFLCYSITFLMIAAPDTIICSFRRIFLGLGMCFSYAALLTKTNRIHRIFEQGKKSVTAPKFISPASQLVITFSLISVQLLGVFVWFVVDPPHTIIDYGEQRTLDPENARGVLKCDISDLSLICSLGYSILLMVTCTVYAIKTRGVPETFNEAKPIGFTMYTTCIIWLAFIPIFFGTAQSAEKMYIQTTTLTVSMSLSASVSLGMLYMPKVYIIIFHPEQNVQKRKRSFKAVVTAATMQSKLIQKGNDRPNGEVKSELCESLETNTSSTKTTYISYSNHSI", "assay": "mGluR8 Gi/Go-coupled signaling modulation – cell-based, rat, thallium flux, HTS, primary screen (AID 488969)", "conditions": "HEK293 rat mGluR8, GIRK (G protein-gated inwardly rectifying potassium channel) thallium flux, FluoZin2; at 10 µM; stronger effect = higher value; submaximal glutamate (EC20) added with thallium"}
{"molecule": "Cn1c(SCc2nc(-c3ccc(Cl)cc3)no2)nnc1-c1ccco1", "z-score": 0.0893}
{"molecule": "O=C(Nc1ccc2nc(-c3ccc(Br)o3)[nH]c2c1)c1cccs1", "z-score": -0.969}
{"molecule": "COc1ccc(/C=N\\NC(=S)SCN2C(=O)C3CCC(C)(C2=O)C3(C)C)cc1", "note": "(stereo not given)", "z-score": "9.12 (active)"}
{"molecule": "O=C(CCn1cccc1)NCc1ccc2c(c1)OCO2", "z-score": -0.423}
{"molecule": "C=CCn1c(N)c(C(=O)Nc2ccccc2OC)sc1=S", "z-score": 0.333}
{"molecule": "O=C(NC(=S)N1CCN(c2ccc(Cl)cc2[N+](=O)[O-])CC1)c1cccs1", "z-score": "9.46 (active)"}
{"molecule": "CCc1nnc(NC(=O)CSc2nnc(-c3ccncc3)n2C)s1", "z-score": -1.78}
{"molecule": "CCN1CCN(C(c2ccc(OC)cc2)C(O)C(=O)c2c[nH]c3ccccc23)CC1", "note": "(stereo not given)", "z-score": 0.0792}
{"molecule": "Cc1cc(C)cc(C(=O)n2cnnc2N)c1", "z-score": -0.0618}
{"molecule": "O=C(CSc1ccc(-c2ccccc2)nn1)c1ccccc1", "z-score": 0.0905}
{"molecule": "CCOc1ccc(NCc2cc3c(C(C)(C)C)nn(-c4ccccc4)c3[nH]c2=O)cc1", "z-score": -0.079}
{"molecule": "Cn1cnnc1SC(C(=O)Nc1ccc(F)cc1)c1ccccc1", "note": "(stereo not given)", "z-score": -0.0653}
{"molecule": "Cc1cc(NC(=O)c2ccc(F)cc2F)n(-c2nc3ccccc3[nH]2)n1", "z-score": 0.0238}
{"molecule": "COCc1ccc(O)c2ncccc12", "z-score": -0.0472}
{"molecule": "CC12CN(Cc3ccccc3)CC(C)(CN(Cc3ccccc3)C1)C2=NO", "z-score": 2.4}
{"molecule": "CCc1ccc2nc(-c3cccc(C)c3)nc(SCC(=O)NCC3CCCO3)c2c1", "note": "(stereo not given)", "z-score": -0.227}
{"molecule": "COc1ccc(C2C(C(=O)Nc3cccc(C)n3)c3ccccc3C(=O)N2C)cc1OC", "note": "(stereo not given)", "z-score": -0.119}
{"molecule": "Cc1cc(C)nc(N2CCCC(C(=O)NCCC3=CCCCC3)C2)n1", "note": "(stereo not given)", "z-score": 0.000737}
{"molecule": "Cc1ccc(NC(=O)C(NC2CCCc3ccccc32)c2ccccc2)c([N+](=O)[O-])c1", "note": "(stereo not given)", "z-score": 2.09}
{"molecule": "CN(c1ccccc1)S(=O)(=O)c1ccc(NC(=S)NC(=O)c2ccccc2)cc1", "z-score": "3.04 (active)"}
{"molecule": "O=C(/C=C/c1ccc(OCc2ccccc2)c(OCc2ccccc2)c1)c1cccnc1", "z-score": 0.691}
{"molecule": "COc1ccc(-n2c(=S)[nH]c3sc4c(c3c2=O)CCc2ccccc2-4)cc1", "z-score": 0.114}
{"molecule": "CC(/C=N/n1c(C2CCCCC2)n[nH]c1=S)=C\\c1ccccc1", "z-score": 2.13}
{"molecule": "Cc1ccc(C2=[N+]([O-])C3(CCCCC3=O)N(O)C2(C)C)cc1", "note": "(stereo not given)", "z-score": 0.0871}
{"molecule": "CCOC(=O)C(=O)Nc1ccc2c(c1)OCO2", "z-score": 0.0617}
{"molecule": "CCn1c(SCC(=O)NC2CCCCC2C)nnc1-c1ccc(OC)cc1", "note": "(stereo not given)", "z-score": 0.074}
{"molecule": "CCn1c(SCC(=O)Nc2nc(-c3ccccc3)cs2)nnc1-c1ccccc1O", "z-score": -0.347}
{"molecule": "O=C(Nc1ccccc1)Nc1nnc(-c2ccccc2)o1", "z-score": -0.193}
{"molecule": "CCCc1cc(-c2n[nH]c(C(=O)OCC)c2-c2cscn2)c(O)cc1O", "z-score": -0.373}
{"molecule": "COc1cc(C(=O)OCC(=O)Nc2ccc3c(c2)OC(F)(F)O3)ccc1OCc1c(C)noc1C", "z-score": -0.513}
{"molecule": "Cc1ccc2c(c1)c1c(n2CC(O)CNC(C)(C)C)CCCC1", "note": "(stereo not given)", "z-score": 2.4}
{"molecule": "Cc1ccccc1NC1=NC(=S)N(c2ccccc2)C12CCOC(C)(C)C2", "note": "(stereo not given)", "z-score": "12.6 (active)"}
{"molecule": "CCn1c(-c2csc3c2CCCC3)n[nH]c1=S", "z-score": -0.181}
{"molecule": "CC1CC(=S)Nc2ccccc2N1Cc1ccccc1", "note": "(stereo not given)", "z-score": 1.32}
{"molecule": "CCOc1ccc(C(C)=O)cc1N1C(=O)C2C(C1=O)C1C=CC2C12CC2", "note": "(stereo not given)", "z-score": "4.92 (active)"}
{"molecule": "N#C/C(=C\\c1ccc(OC(=O)c2ccccn2)cc1)C(N)=O", "z-score": -0.197}
{"molecule": "Cc1ccc(C)c(N2C(=O)CN=C2Nc2ccccc2Cl)c1", "z-score": -0.307}
{"molecule": "O=C(Nc1nnc(-c2ccc(Cl)cc2)o1)c1cccc(N2C(=O)CCC2=O)c1", "z-score": "3.29 (active)"}
{"molecule": "O=C(O)CCn1c(SCc2cccc3ccccc23)nc2ccccc21", "z-score": 2.1}
{"molecule": "COCCCNS(=O)(=O)c1ccc(SC)cc1", "z-score": -0.232}
{"molecule": "CCOC(=O)Nc1ccc(S(=O)(=O)Nc2cc(C)nc(C)n2)cc1", "z-score": -0.12}
{"molecule": "CC(C)(C)c1ccc(-c2cc(N)n[nH]2)cc1", "z-score": 0.498}
{"molecule": "S=C(NCc1cccs1)Nc1cccc(Cl)c1", "z-score": "4.52 (active)"}
{"molecule": "C=C(C)c1cccc(C(C)(C)NC(=O)N2CC(C)OC(C)C2)c1", "note": "(stereo not given)", "z-score": -0.0325}
{"molecule": "O=C(Nc1cnc2ccccn2c1=O)c1ccc(F)cc1", "z-score": -0.0283}
{"molecule": "Brc1ccc(C2=CC(c3cccs3)n3ncnc3N2)cc1", "note": "(stereo not given)", "z-score": -1.55}
{"molecule": "CC(NC(=O)Nc1nnc(C(F)(F)F)s1)N1C(=O)C2C3C=CC(C3)C2C1=O", "note": "(stereo not given)", "z-score": 0.0447}
{"molecule": "CCOC(=O)C1=C(C)NC(C)=C(C(=O)OCC)C1c1ccc(O)cc1", "z-score": -0.238}
{"molecule": "COc1ccc(S(=O)(=O)N(Cc2ccccc2)Cc2nc3ccccc3c(=O)[nH]2)cc1", "z-score": -0.148}
{"molecule": "O=C(NCc1cn(-c2ccccc2)nc1-c1ccccc1)c1cccc([N+](=O)[O-])c1", "z-score": -0.314}
{"molecule": "COc1ccc(CCN2C(=O)C(Oc3ccccc3C)C2c2ccc3c(c2)OCO3)cc1", "note": "(stereo not given)", "z-score": -0.223}
{"molecule": "C/C(CC(=O)Nc1cccc2c1CCCC2)=N\\NC(=O)c1ccccc1N", "z-score": 2.22}
{"molecule": "COc1cccc(C(=O)CN2CCN(S(=O)(=O)c3ccc(Br)cc3)CC2)c1", "z-score": -0.472}
{"molecule": "CCOC(=O)c1cnc(-c2ccccc2)nc1Oc1ccc(Cl)cc1", "z-score": -0.241}
{"molecule": "Cc1nc2ccccc2n1CC(O)Cn1c2ccccc2c2ccccc21", "note": "(stereo not given)", "z-score": 0.752}
{"molecule": "CN(CCC#N)C(=O)Cn1nc(Cc2ccncc2)c2ccccc2c1=O", "z-score": 1.89}
{"molecule": "O=C(NC(=S)Nc1ccccc1N1CCCC1)c1ccc(-c2cccc([N+](=O)[O-])c2)o1", "z-score": "5.71 (active)"}
{"molecule": "C=CCn1c(Oc2cc(C)ccc2C)nc2c1c(=O)n(C)c(=O)n2C", "z-score": 0.128}
{"molecule": "Cc1ccc(NC(=O)CCn2cccc2)cc1Cl", "z-score": -0.079}
{"molecule": "CCn1c(-c2nn(C)c(C)c2Cl)n[nH]c1=S", "z-score": -0.461}
{"molecule": "Cc1ccc2nc3sc(C(=O)NCc4ccco4)c(N)c3cc2c1", "z-score": -0.222}
{"molecule": "CC(=O)N1CCN(CC(O)COc2ccc(OCc3ccccc3)cc2)CC1", "note": "(stereo not given)", "z-score": 0.0259}
{"molecule": "CCOC(=O)N1CCN(c2cc3nccnc3cc2F)CC1", "z-score": -0.142}
{"molecule": "CCN1CCN(C(=O)CN2C(=O)c3cccc4cccc2c34)CC1", "z-score": -0.191}
{"molecule": "O=C(CCl)c1ccc(Cc2ncc(C(F)(F)F)cc2Cl)s1", "z-score": -0.0387}
{"molecule": "N#CCSc1nnc2ccc3ccccc3n12", "z-score": -0.272}
{"molecule": "O=[N+]([O-])c1cccc(S(=O)(=O)N2CCC(c3nc(-c4ccncc4)no3)CC2)c1", "z-score": -0.207}
{"molecule": "COc1cc2cc(CN(CCc3ccccc3C)C(=S)NCCCN(C)C)c(=O)[nH]c2cc1OC", "z-score": 0.66}
{"molecule": "CCOC(=O)c1nnc2c(Br)c(-c3ccccc3)nn2c1C", "z-score": -0.554}
{"molecule": "COc1ccc(C/C(C)=N/NC(=S)Nc2ccc(C)c(C)c2)cc1", "z-score": 1.65}
